Experimental data: PubChem BioAssay (NCATS)
Results filed as inconclusive are left out. Unless noted, calls follow the shape of the dose curve; as a rule, active = well fitted curve in either direction with a large enough effect (not every such curve was filed as active); inconclusive = small, poorly fitted or top-dose-only effect, or another doubt; inactive = flat fitted curve, though single readings scatter.

Molecular target: Mitogen-activated protein kinase 10 (Mus musculus) (UniProt Q61831)
Assay: JNK3 AlphaScreen Assay (AID 530);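 also: kinase came from lysate of stimulated human HepG2 cells; signal reports phosphorylation of biotinylated GST-cJun 1-79 at Ser73 with 10 µM ATP; % is scaled to controls: 0 for no effect and ±100 for the full control effect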
Conditions: JNK3 lysate, c-Jun phosphorylation; series mostly up to 57.1 µM; activity change, negative = inhibition: at the top concentration
Procedure, shortened: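 qHTS format: compounds tested as titrations against IL-1beta/TNF-alpha-activated HepG2 lysate JNK3 with biotin-GST-cJun substrate and 10 uM ATP at room temperature. Loss of anti-phospho-cJun AlphaScreen signal indicates inhibition.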

Activity change, negative = inhibition, inactive:
Cc1noc(C)c1-c1nccc(N2CCOCC2)n1 -5.12%
CNc1nc(-c2ccc3c(c2)OCO3)nc2ccccc12 -2.48%
O=c1c(-c2ccccc2)nc2cnc(Nc3ccccc3)nc2n1Cc1cccs1 6.1%
c1csc(CNc2ccnc(-c3ccoc3)n2)c1 1.37%
Cc1ccccc1-c1nccc(NCCN2CCOCC2)n1 -6.72%
CCNc1ncc2nc(-c3ccc(OC)cc3)c(=O)n(C[C@H]3CCCO3)c2n1 6.87%
CC(=O)NCCNc1nc(-c2cccnc2)nc2ccccc12 -3.53%
Cc1cccc(CNc2cc(-c3c(C)noc3C)ncn2)c1 0.864%
CCNc1ncc2ncc(=O)n(CCOC)c2n1 -4.29%
CCNc1ncc2nc(-c3ccccc3)c(=O)n(Cc3cccs3)c2n1 10.8%
COCCNc1nc(-c2ccccc2Cl)nc2ccccc12 -7.03%
COc1cccc(-c2cncnc2N(C)Cc2ccco2)c1 0.0439%
CN(C)C(=O)c1ccc(-c2cncnc2NCCc2cnc[nH]2)cc1 0.897%
Cc1cnc(CNc2ccnc(-c3ccccc3C(F)(F)F)n2)cn1 1.72%
FC(F)(F)c1ccccc1-c1nccc(NCc2cccs2)n1 6.25%
c1cncc(-c2cncnc2NC2CCNCC2)c1 -4.95%
c1ccc(Nc2cc(-c3ccoc3)ncn2)cc1 -21.6%
Cn1c(=O)c(-c2ccccc2)nc2cncnc21 -6.49%
CN(C)Cc1ccccc1-c1nc(N(C)C)c2ccccc2n1 5.52%
CN(C)c1ncc2nc(-c3ccc(F)cc3)c(=O)n(C)c2n1 16.2%
O=c1cnc2cnc(Oc3cccc(Cl)c3)nc2n1C[C@H]1CCCO1 -0.872%
O=c1c(-c2cc(F)cc(F)c2)nc2cnc(Nc3ccccc3)nc2n1C[C@H]1CCCO1 1.72%
CCNc1ncc2nc(-c3ccc(F)cc3)c(=O)n(CCOC)c2n1 0.797%
CCNc1ncc2nc(C)c(=O)n(CCC#N)c2n1 -3.11%
FC(F)(F)c1ccccc1-c1ccc2ncnc(NCc3cccnc3)c2c1 -0.176%
CCNc1ncc2nc(-c3cccs3)c(=O)n(C)c2n1 22.5%
COc1ccc(CNc2ncnc3ccc(-c4cccnc4)cc23)c(OC)c1 -11.8%
COc1ccc(-n2c(=O)cnc3cnc(OC)nc32)cc1 -2.08%
c1csc(CNc2ncnc3ccc(-c4ccoc4)cc23)c1 -9.56%
Cc1noc(C)c1-c1ccc2ncnc(N3CCN(C)CC3)c2c1 3.07%
COc1ccc(-n2c(=O)c(-c3cccs3)nc3cnc(N(C)C)nc32)cc1 -2.77%
O=c1cnc2cncnc2n1Cc1ccccc1Cl -7.22%
Cc1ccccc1-c1cc(Nc2ccccc2)ncn1 2.5%
COc1ncc2nc(-c3ccccc3)c(=O)n(-c3ccccc3)c2n1 1.55%
COc1ncc2nc(-c3ccc(F)cc3)c(=O)n(-c3ccccc3)c2n1 4.25%
CN1CCN(c2ncc3ncc(=O)n(CCC#N)c3n2)CC1 0.436%
Cc1noc(C)c1-c1cncnc1NCc1ccccc1 -6.62%
COc1cccc(Cn2c(=O)c(-c3ccc(F)cc3)nc3cnc(N(C)C)nc32)c1 12.5%
COCCNc1ncnc2ccc(-c3cccc(OC)c3)cc12 -10.9%
FC(F)(F)c1ccccc1-c1nc(NCCN2CCOCC2)c2ccccc2n1 4.14%

Molecular target: 3',5'-cyclic-AMP phosphodiesterase 4B (Homo sapiens) (UniProt Q07343)
Sequence (Q07343 whole entry, looked up): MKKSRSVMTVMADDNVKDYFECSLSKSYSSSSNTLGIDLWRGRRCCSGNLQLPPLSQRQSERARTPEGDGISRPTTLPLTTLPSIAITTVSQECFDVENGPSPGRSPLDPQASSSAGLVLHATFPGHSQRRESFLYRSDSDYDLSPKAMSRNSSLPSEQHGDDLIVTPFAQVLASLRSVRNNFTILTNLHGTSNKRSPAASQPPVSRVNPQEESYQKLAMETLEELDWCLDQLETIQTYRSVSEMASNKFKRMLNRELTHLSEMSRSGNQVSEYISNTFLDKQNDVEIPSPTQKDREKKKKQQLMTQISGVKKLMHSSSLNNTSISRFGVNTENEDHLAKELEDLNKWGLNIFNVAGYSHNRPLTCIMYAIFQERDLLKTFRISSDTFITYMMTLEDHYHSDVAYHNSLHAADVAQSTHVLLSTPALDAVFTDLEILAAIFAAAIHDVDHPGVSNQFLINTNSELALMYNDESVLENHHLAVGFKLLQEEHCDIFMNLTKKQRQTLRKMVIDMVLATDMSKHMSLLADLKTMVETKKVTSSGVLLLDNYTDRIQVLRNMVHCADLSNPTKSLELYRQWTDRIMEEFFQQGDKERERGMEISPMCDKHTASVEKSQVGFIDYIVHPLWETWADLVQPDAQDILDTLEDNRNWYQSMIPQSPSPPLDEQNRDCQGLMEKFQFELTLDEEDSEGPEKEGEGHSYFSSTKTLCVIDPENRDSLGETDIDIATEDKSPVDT
Assay: qHTS Assay for Inhibitors of PDE-IV (AID 607; active = well fitted activation curve with a large enough effect in the main read-out, with a control signal flat, not every such curve was filed as active; also: % of control where 0% means no effect)
Conditions: HEK293 ACTOne CNG channel cells, membrane potential fluorescence; series mostly up to 22.9 µM; activation (PDE inhibition): at the top concentration
Procedure, shortened: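 HEK293 ACTOne cells with CNG channel (1000/well), endogenous PDE4; membrane potential dye, compounds up to 22.9 uM final. Fluorescence Ex 535/Em 590; RO 20-1724 (100 uM final) as reference.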

Activation (PDE inhibition), inactive:
Cc1noc(C)c1-c1nccc(N2CCOCC2)n1 -1.48%
CNc1nc(-c2ccc3c(c2)OCO3)nc2ccccc12 3.4%
Cc1ccccc1-c1nccc(NCCN2CCOCC2)n1 -3.14%
CC(=O)NCCNc1nc(-c2cccnc2)nc2ccccc12 10.3%
Cc1cccc(CNc2cc(-c3c(C)noc3C)ncn2)c1 15.2%
CCNc1ncc2ncc(=O)n(CCOC)c2n1 2.79%
COc1cccc(-c2cncnc2N(C)Cc2ccco2)c1 2.35%
CN(C)C(=O)c1ccc(-c2cncnc2NCCc2cnc[nH]2)cc1 3.93%
Cc1cnc(CNc2ccnc(-c3ccccc3C(F)(F)F)n2)cn1 9.17%
c1cncc(-c2cncnc2NC2CCNCC2)c1 8.99%
c1ccc(Nc2cc(-c3ccoc3)ncn2)cc1 21%
Cn1c(=O)c(-c2ccccc2)nc2cncnc21 15.7%
CN(C)c1ncc2nc(-c3ccc(F)cc3)c(=O)n(C)c2n1 14.2%
O=c1cnc2cnc(Oc3cccc(Cl)c3)nc2n1C[C@H]1CCCO1 -10.6%
O=c1c(-c2cc(F)cc(F)c2)nc2cnc(Nc3ccccc3)nc2n1C[C@H]1CCCO1 25.2%
CCNc1ncc2nc(-c3ccc(F)cc3)c(=O)n(CCOC)c2n1 22.3%
CCNc1ncc2nc(C)c(=O)n(CCC#N)c2n1 29.9%
CCNc1ncc2nc(-c3cccs3)c(=O)n(C)c2n1 25.3%
COc1ccc(-n2c(=O)cnc3cnc(OC)nc32)cc1 21.2%
c1csc(CNc2ncnc3ccc(-c4ccoc4)cc23)c1 27.3%
COc1ncc2nc(-c3ccc(F)cc3)c(=O)n(-c3ccccc3)c2n1 24%
CN1CCN(c2ncc3ncc(=O)n(CCC#N)c3n2)CC1 7.83%
Cc1noc(C)c1-c1cncnc1NCc1ccccc1 8.8%
COc1cccc(Cn2c(=O)c(-c3ccc(F)cc3)nc3cnc(N(C)C)nc32)c1 4.63%
COCCNc1ncnc2ccc(-c3cccc(OC)c3)cc12 25%
FC(F)(F)c1ccccc1-c1nc(NCCN2CCOCC2)c2ccccc2n1 2.35%
